Experimental data published in PubChem BioAssay.
Active and inactive are the calls of the source.

Columns and labels:
[1] = small molecules captured by biotinylated probe aFSTL3 – biochemical, small-molecule microarray, fluorescence 635/667, stem cell growth factor project, primary screen (AID 1064); conditions: higher = more signal;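 also: measures binding of the biotinylated anti-FSTL3 antibody to printed compounds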
[2] = binders from COS7 lysate, DM2A8 probe, primary screen, torsin A project, cell lysate, small-molecule microarray, fluorescence 635/667 (AID 1065); conditions: higher = more signal, COS7 lysate expressing mutant human TOR1A
[3] = small molecules captured by biotinylated probe aFGF2 – biochemical, small-molecule microarray, fluorescence 635/667, stem cell growth factor project, primary screen (AID 1067); conditions: higher = more signal;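 also: measures binding of biotinylated aFGF2 protein to printed compounds on slides; z-score merges feature fluorescence and signal-to-noise across triplicate slides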
[4] = small molecules captured by biotinylated probe aFGF10 – biochemical, small-molecule microarray, fluorescence 635/667, stem cell growth factor project, primary screen (AID 1071); conditions: higher = more signal;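 also: score merges 667 nm spot intensity and signal to noise from triplicate slides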
[5] = biological target: Neurogenic locus notch homolog protein 2 (Homo sapiens) (UniProt Q04721); experiment: small molecules binding Notch2 protein – biochemical, small-molecule microarray, 635 nm fluorescence, stem cell growth factors, primary screen (AID 1073); conditions: higher = more signal
[6] = biological target: Pro-neuregulin-1, membrane-bound isoform (Homo sapiens) (UniProt Q02297); experiment: small molecules binding neuregulin-1 protein – biochemical, small-molecule microarray, fluorescence 635/667, psychiatric disease protein project, primary screen (AID 1075); conditions: NRG1 binding, 635 nm fluorescence, higher = more signal;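 also: score combines 667 nm spot fluorescence with signal to noise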
[7] = tested on: Neuregulin-1 EGF-like domain; experiment: small molecules binding NRG1 EGF domain – biochemical, small-molecule microarray, 635 nm fluorescence, primary screen (AID 1081); conditions: higher = more signal;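 also: binding of the protein to compounds printed on small-molecule microarray slides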
[8] = FRG1 expression reporter modulators in myotubes – cell-based, C2C12 myotubes, firefly/Renilla luciferase, luminescence, FRG1 inhibition for FSHD, primary screen (AID 1084); conditions: FRG1 promoter luciferase, higher = more signal, called active from +8 up or from −8 down
[9] = small molecules captured by biotinylated probe aFST – biochemical, small-molecule microarray, fluorescence 635/667, stem cell growth factor project, primary screen (AID 1086); conditions: higher = more signal;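 also: score merges 667 nm fluorescence with signal-to-noise of each printed compound spot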
[10] = binders of probe aHhip on microarray, primary screen, stem cell growth factor project, biochemical, small-molecule microarray, fluorescence 635/667 (AID 1087); conditions: higher = more signal;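 also: score merges spot fluorescence at 667nm with spot signal to noise ratio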
[11] = tested on: PRMT1 (protein arginine N-methyltransferase 1); experiment: small molecules binding arginine methyltransferase PRMT1 – biochemical, small-molecule microarray, 635 nm fluorescence, primary screen (AID 1088); conditions: higher = more signal;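 also: binding of Prmt1 protein to compounds spotted on small-molecule microarray slides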
[12] = growth effects on S. cerevisiae YJM789 – YJM789 clinical isolate, OD600, 24 h, basal, primary screen (AID 1089); conditions: higher = more signal, called active from +8 up or from −8 down;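 also: growth of clinical yeast isolate S. cerevisiae YJM 789 seeded 1000 cells per well; test concentration not given here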
[13] = S. pombe growth modifiers, basal conditions – strain 972, OD600, 24 h, no modulator, primary screen (AID 1090);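 also: basal condition with compound alone and no growth modifier present; test concentration not given here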; conditions: S. pombe 972 growth, higher = more signal, called active from +8 up or from −8 down
[14] = budding yeast growth modifiers under rapamycin – strain BY4716, OD600, 96 h, primary screen (AID 1091); also: test concentration not given here; conditions: S. cerevisiae BY4716 + rapamycin, higher = more signal, called active from +8 up or from −8 down
[15] = biological target: Torsin-1A-interacting protein 2 (Homo sapiens) (UniProt Q8NFQ8); experiment: small molecules binding lysate-expressed LULL1 – cell lysate, human LULL1 lysate, 635/667 nm fluorescence, primary screen (AID 1092); conditions: small-molecule microarray, hLULL1 lysate binding, 635 nm fluorescence; higher = more signal;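 also: probe is lysate of COS7 cells overexpressing human LULL1; score merges per-feature 667 nm fluorescence with signal-to-noise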
[16] = optical density change of DRC41 E. coli – strain DRC41, OD650, 24 h, E. coli filamentation project, primary screen (AID 1093);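 also: MC1000 strain lacking acrAB efflux and sulA so SOS filamentation is blocked; test concentration not given here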; conditions: E. coli DRC41 growth, higher = more signal, called active from +8 up or from −8 down
[17] = probe aLefty2 binding to arrayed compounds – biochemical, biotinylated probe, 635/667 nm fluorescence, primary screen (AID 1094); conditions: small-molecule microarray, higher = more signal;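 also: score merges spot fluorescence near 667 nm with spot signal-to-noise ratio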
[18] = tested on: Noggin (protein binding on small-molecule microarray); experiment: small molecules binding Noggin protein – biochemical, 635/667 nm fluorescence, primary screen (AID 1095); conditions: 635 nm fluorescence, higher = more signal;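 also: score merges 667 nm feature fluorescence with signal to noise over triplicate slides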
[19] = biological target: Neurogenic locus notch homolog protein 3 (Homo sapiens) (UniProt Q9UM47); experiment: small molecules binding NOTCH3 protein – biochemical, 635/667 nm fluorescence, primary screen (AID 1096); conditions: small-molecule microarray, 635 nm fluorescence, higher = more signal
[20] = probe aEGFR binding to arrayed compounds – biochemical, biotinylated probe, 635/667 nm fluorescence, primary screen (AID 1097); conditions: small-molecule microarray, higher = more signal;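 also: probe is a biotinylated anti-EGFR antibody binding compounds printed on slides; score combines fluorescence near 667 nm and signal to noise of each spot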

Pro-neuregulin-1, membrane-bound isoform (Homo sapiens), sequence (Q02297 whole entry, looked up, the tested form may be a part, canonical isoform): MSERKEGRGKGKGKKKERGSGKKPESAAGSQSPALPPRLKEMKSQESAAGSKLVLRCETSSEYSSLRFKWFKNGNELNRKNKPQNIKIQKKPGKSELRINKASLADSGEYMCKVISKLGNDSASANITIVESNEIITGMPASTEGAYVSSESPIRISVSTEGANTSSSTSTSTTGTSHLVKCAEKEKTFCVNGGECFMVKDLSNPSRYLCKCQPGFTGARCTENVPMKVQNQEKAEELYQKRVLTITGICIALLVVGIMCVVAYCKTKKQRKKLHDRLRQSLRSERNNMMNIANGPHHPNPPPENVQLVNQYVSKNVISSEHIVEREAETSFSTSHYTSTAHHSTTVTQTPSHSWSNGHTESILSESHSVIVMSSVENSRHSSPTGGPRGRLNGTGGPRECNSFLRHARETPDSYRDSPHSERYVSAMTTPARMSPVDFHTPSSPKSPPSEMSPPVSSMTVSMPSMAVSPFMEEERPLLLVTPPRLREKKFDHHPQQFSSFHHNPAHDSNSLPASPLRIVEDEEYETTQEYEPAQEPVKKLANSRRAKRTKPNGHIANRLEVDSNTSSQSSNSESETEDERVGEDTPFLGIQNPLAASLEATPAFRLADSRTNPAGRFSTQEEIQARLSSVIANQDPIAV
Neurogenic locus notch homolog protein 3 (Homo sapiens), sequence (Q9UM47 whole entry, looked up): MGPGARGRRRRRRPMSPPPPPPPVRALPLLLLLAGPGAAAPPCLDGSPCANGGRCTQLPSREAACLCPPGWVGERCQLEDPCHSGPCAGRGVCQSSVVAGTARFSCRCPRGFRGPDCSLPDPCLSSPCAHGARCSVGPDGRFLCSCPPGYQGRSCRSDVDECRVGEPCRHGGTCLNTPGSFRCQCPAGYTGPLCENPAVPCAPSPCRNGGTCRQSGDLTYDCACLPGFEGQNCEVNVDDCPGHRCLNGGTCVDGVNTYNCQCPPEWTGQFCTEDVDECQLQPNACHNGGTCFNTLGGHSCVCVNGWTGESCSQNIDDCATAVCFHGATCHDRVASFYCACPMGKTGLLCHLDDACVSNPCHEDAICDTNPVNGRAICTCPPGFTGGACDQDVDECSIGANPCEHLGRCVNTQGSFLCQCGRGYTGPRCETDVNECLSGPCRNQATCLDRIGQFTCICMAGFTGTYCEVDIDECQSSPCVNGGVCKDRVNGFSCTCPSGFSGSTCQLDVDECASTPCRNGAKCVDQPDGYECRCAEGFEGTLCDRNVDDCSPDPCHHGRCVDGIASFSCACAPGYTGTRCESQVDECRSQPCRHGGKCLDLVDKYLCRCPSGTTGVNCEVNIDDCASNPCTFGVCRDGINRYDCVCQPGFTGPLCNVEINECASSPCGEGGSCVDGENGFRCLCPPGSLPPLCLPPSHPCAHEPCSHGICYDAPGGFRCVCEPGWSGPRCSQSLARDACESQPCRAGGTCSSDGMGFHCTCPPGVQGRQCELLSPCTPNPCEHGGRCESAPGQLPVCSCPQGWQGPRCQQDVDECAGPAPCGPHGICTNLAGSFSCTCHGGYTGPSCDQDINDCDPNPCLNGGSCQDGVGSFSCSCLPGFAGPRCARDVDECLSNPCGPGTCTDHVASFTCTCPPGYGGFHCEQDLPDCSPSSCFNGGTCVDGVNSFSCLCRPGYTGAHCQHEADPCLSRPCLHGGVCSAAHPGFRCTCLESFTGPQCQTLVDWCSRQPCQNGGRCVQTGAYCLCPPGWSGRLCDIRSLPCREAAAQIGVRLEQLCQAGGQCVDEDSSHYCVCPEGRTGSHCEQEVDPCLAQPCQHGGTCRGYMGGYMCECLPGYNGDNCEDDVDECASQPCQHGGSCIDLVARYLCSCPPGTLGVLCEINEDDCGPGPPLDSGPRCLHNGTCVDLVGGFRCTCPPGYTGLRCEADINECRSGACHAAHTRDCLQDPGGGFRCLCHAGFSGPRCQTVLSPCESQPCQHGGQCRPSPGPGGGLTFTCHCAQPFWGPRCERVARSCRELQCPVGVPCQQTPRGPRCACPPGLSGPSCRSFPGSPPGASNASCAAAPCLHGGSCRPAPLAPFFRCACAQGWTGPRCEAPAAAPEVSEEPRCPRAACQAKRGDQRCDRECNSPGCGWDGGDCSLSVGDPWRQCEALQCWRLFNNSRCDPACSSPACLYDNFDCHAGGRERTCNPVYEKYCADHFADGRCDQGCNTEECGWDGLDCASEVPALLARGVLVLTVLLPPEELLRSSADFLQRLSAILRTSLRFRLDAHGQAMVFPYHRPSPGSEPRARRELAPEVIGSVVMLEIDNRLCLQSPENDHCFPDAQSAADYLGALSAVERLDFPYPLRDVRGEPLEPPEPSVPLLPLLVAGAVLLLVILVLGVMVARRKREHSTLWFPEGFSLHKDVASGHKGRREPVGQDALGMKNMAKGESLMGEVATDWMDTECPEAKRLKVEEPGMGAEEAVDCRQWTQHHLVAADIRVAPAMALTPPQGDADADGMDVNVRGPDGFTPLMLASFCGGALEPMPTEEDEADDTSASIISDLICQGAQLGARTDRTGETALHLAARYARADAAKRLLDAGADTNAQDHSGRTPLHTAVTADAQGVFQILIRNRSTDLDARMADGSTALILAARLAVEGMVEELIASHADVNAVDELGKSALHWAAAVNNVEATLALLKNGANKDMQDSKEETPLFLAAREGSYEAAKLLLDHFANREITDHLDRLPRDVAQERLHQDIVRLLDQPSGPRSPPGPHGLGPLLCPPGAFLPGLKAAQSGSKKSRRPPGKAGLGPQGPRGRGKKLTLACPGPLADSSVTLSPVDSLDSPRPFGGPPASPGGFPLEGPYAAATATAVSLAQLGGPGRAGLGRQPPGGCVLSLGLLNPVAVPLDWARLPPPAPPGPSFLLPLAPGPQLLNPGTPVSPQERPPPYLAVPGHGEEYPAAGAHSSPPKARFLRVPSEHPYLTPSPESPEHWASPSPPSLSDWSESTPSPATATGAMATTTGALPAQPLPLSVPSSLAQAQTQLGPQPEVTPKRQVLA
Torsin-1A-interacting protein 2 (Homo sapiens), sequence (Q8NFQ8 whole entry, looked up): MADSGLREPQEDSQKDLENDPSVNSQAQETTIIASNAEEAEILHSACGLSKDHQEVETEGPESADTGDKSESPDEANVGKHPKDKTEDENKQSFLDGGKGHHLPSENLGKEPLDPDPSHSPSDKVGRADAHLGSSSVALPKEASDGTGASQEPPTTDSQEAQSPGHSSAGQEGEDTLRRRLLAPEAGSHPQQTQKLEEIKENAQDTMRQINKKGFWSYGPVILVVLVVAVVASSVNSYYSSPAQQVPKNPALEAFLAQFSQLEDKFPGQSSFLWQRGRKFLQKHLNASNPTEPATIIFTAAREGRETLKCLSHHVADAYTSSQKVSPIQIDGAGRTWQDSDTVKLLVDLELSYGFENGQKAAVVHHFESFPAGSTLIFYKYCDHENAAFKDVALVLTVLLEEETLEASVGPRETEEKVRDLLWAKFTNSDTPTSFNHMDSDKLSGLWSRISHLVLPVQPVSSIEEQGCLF

Compound	composite z-score [1]	composite z-score [2]	composite z-score [3]	composite z-score [4]	composite z-score [5]	composite z-score [6]	composite z-score [7]	z-score [8]	composite z-score [9]	composite z-score [10]	composite z-score [11]	z-score [12]	z-score [13]	z-score [14]	composite z-score [15]	z-score [16]	composite z-score [17]	composite z-score [18]	composite z-score [19]	composite z-score [20]
O=C(OCCF)C1=CCC(c2cccc(Cl)c2)O1 (stereo not given)	-0.422	0.0213	-0.0907	0.193	0.926	-0.0442	1.03	-1.68 (inactive)	0.5	-0.226	0.581	-3.17 (inactive)	-0.988 (inactive)	2.82 (inactive)	0.856	-0.0288 (inactive)	-0.141	0.207	0.1	-0.0121
COC(=O)[C@]1(Cc2ccccc2N=[N+]=[N-])N=C(c2ccc(OCCCO)cc2)O[C@@H]1c1ccccc1N=[N+]=[N-]	-0.13	-0.126	-0.0512	-0.102	0.374	0.46	1.1	3.58 (inactive)	0.197	-0.0994	0.822	0.189 (inactive)	-0.0643 (inactive)	14.9 (active)	0.59	-0.962 (inactive)	-0.166	0.347	0.251	-0.0656
CC(C)Cc1ccc(CN2CC[C@@H](NS(=O)(=O)c3ccccc3)C2)cc1	-0.402	1.96	-0.192	-0.188	-1.43	-0.163	-0.0314	-0.803 (inactive)	-0.459	-0.132	1.01	-14.6 (active)	-20.9 (active)	-3.57 (inactive)	0.846	-19.6 (active)	-0.296	0.864	0.12	-0.154
COCC(=C=CC[C@H](O)c1ccc(OCCO)cc1)C[C@H](O)c1cc(Cl)cc(Cl)c1O	-0.327	0.95	-0.0125	0.754	0.623	0.458	1.16	-3.67 (inactive)	0.582	0.0505	1.55	-24.9 (active)	-20.5 (active)	-3.87 (inactive)	-1.22	0.813 (inactive)	-0.166	1.86	1.12	-0.0334
[N-]=[N+]=NCc1ccccc1C[C@]1(C(=O)NCC(O)CO)N=C(c2ccc(OCCCO)cc2)O[C@H]1c1ccccc1N=[N+]=[N-] (stereo not given in full)	1.55	0.459	-0.01	0.77	0.814	1.17	0.731	-0.5 (inactive)	0.575	-0.194	-0.384	0.727 (inactive)	0.325 (inactive)	2.77 (inactive)	2.61	1.02 (inactive)	0.679	-0.761	-0.25	0.428
COC(=O)[C@@]1(Cc2ccc(OC)cc2)[C@H]2c3cc(C(=O)N4CCCC4)n(Cc4ccccn4)c3C[C@H]2CN1C(=O)c1ccccc1	0.381	0.765	0.396	1.11	1.66	2.1	1.4	2.78 (inactive)	1.01	0.501	0.897	0.627 (inactive)	0.482 (inactive)	1.33 (inactive)	3.86	0.245 (inactive)	0.346	-0.404	0.979	0.155
COc1ccc(CCN2C(=O)[C@@]3(Cc4ccccc42)c2ccccc2C(=O)N(Cc2ccccc2Cl)[C@H]3c2ccc(CO)cc2)cc1	0.451	-0.73	-0.0744	-0.249	-0.13	-0.221	0.834	-0.236 (inactive)	-0.285	-0.0994	1.34	-0.411 (inactive)	-1.51 (inactive)	-1.24 (inactive)	0.494	0.169 (inactive)	-0.126	-1.05	-0.981	-0.169
[N-]=[N+]=NCc1ccccc1[C@H]1OC(c2ccc(OCCCO)cc2)=N[C@@]1(CCS(=O)(=O)c1ccccc1)C(=O)N1CCOCC1	0.476	0.525	0.221	1.03	1.63	2.18	1.16	0.51 (inactive)	1.86	-0.0391	1.27	0.0373 (inactive)	0.553 (inactive)	2.23 (inactive)	3.65	0.151 (inactive)	0.663	0.346	1.1	0.302
COC(=O)c1ccc(C(O)C2C=CC3C(=O)N(c4ccccc4)C(=O)C3N2Nc2ccc(C#N)cc2)o1 (stereo not given)	0.042	0.465	0.0394	0.865	1.33	0.665	1.34	0.447 (inactive)	0.478	-0.199	0.431	-0.0337 (inactive)	0.328 (inactive)	0.989 (inactive)	3.19	-1.07 (inactive)	-0.0478	0.284	0.927	-0.0446
C=CCC(OC(C)=O)[C@@H]1[C@@H](N(Cc2ccc(-c3cccc(C(F)(F)F)c3)o2)C(=O)c2ccc(C)cc2)c2cc(OCCCO)ccc2N1C(=O)c1ccc(-c2ccccc2)cc1 (stereo not given in full)	-0.322	-0.179	-0.129	0.265	0.0105	-0.416	-0.515	0.887 (inactive)	0.137	-0.214	0.0003	0.0652 (inactive)	-1.07 (inactive)	0.271 (inactive)	0.476	1.03 (inactive)	-0.194	0.507	0.46	-0.139
